# Test results taken from PubChem BioAssay AID624206 (National Center for Advancing Translational Sciences (NCATS), 2012).
# Active and inactive are the calls of the source. The call rests on the fitted dose curve; in most records, active means well fitted curve in the direction sought with a large enough effect; inconclusive means small, poorly fitted or top-dose-only effect, or another doubt; inactive means no such curve, though single readings can be large or run the other way.
# Experiment: Quantitative high throughput screen to test cell viability of anti-malarial compounds targeting the delayed death phenotype.
# Settings: HepG2 viability, CellTiter-Glo luminescence, 48 h
# Source text: NIH Molecular Libraries Probe Production Network [MLPCN] NIH Chemical Genomics Center [NCGC] MLPCN Grant: R21 NS059500 Assay Provider: David Fidock and Eric Ekland, Columbia University The goal of this screen is to measuer the cytoxoxicity (against HepG2 cell line) of a set of anti-malarial compounds that target the delayed death pheonotype, by inhibiting the development of the apicoplast in the malarial parasite Plasmodium falciparum (described below) The biochemical processes that make this organelle essential for erythrocytic stage parasites are not well understood. However, antibiotics, such as azithromycin and tetracycline, which target the apicoplast translational machinery, have a potent antimalarial effect. […] We have developed a cell-based assay that measures parasite growth based on the expression of an integrated copy of a firefly luciferase reporter. To detect small molecules that cause this 'delayed death' phenotype, erythrocytes infected with the luciferase-expressing parasites were incubated with compounds for either one or two generations, corresponding to 48 and 96 hours, respectively. Compounds that inhibit parasite growth in the second generation, but not the first, should be enriched in antimalarials that target the apicoplast. Growth inhibition is detected by a decrease in luciferase activity
# Cells were plated at a density of 2000 cells/well/5uL in 1536 well white tissue culture plate with culture medium. Triplicate plates were prepared. Plates were incubated at 37C, 5% CO2 for 5 hours and then 23nL of compounds and positive control were transferred to the assay plates. Tetraoctylammonium bromide was added as a positive control. Plates were then incubated at 37C, 5% CO2 for 48 hours. 5 uL of CellTitler-Glo buffer was added to each well and then incubated for 30 min at room temperature. Luminescence was measured using ViewLux (1 second, slow, 2X).
row,SMILES,max response
1,CO[C@H]1[C@H](O[C@H]2O[C@@H](C)[C@@H](O[C@@H]3C[C@](C)(O)[C@H](O)[C@H](C)O3)[C@@H](N(C)C)[C@@H]2O)[C@@H](CC=O)C[C@@H](C)[C@@H](O[C@H]2CC[C@H](N(C)C)[C@H](C)O2)/C=C\C=C/C[C@@H](C)OC(=O)C[C@H]1O,5.01% (inactive)
2,COc1ccc(C(=O)N2CCN(S(=O)(=O)c3ccc(C)cc3C)CC2)cc1OC,-11.6% (inactive)
3,Brc1cccc(OCCCCN2CCCCC2)c1,-6.02% (inactive)
4,O=C(NCc1cccnc1)c1ccc(NS(=O)(=O)c2ccccc2)cc1,-0.715% (inactive)
5,CCC(=O)OC1C(N(C)C)CC(C)O[C@H]1O[C@H]1[C@H](C)[C@@H](O[C@H]2CC(OC)[C@@H](O)C(C)O2)[C@H](C)C(=O)O[C@@H](CC)[C@](C)(O)[C@@H](O)[C@H](C)C(=O)[C@@H](C)C[C@]1(C)O (stereo not given in full),10.5% (inactive)
6,CC1=Nc2cc(C(=O)N3CCCC3)ccc2Sc2ccc(C)cc21,5.45% (inactive)
7,CCCc1cc(=O)oc2cc(OC(C)C(=O)NCc3ccccn3)c(Cl)cc12 (stereo not given),11.2% (inactive)
8,N#Cc1cccc(NC(=O)Cn2c3[n+](c4ccc(C(F)(F)F)cc42)CCCCC3)c1,14.7% (inactive)
9,Cc1ccc(S(=O)(=O)Nc2ccc(C(=O)Nc3ccncc3)cc2)cc1,5.11% (inactive)
10,CCCc1c(CC)c(=N)c2ccccc2n1C,13.6% (inactive)
11,CCN(CC)C(=O)COc1coc(CN2CCN(c3cccc(Cl)c3)CC2)cc1=O,3.88% (inactive)
12,COc1ccccc1N1CCN(CCC(=O)Nc2ccc(F)cc2)CC1,6.7% (inactive)
13,O=C(c1ccc([N+](=O)[O-])cc1)n1nc(-c2ccccc2)nc1NCc1ccc(F)cc1,17.5% (inactive)
14,COCCNC(=O)c1cccc(OC2CCN(Cc3cccc(SC)c3)CC2)c1,-0.53% (inactive)
15,CN(C)S(=O)(=O)c1cc(NC(=O)C2=COCCO2)ccc1Cl,13.5% (inactive)
16,CC(C)C(=O)NCCSc1c[nH]c2ccccc12,-11.2% (inactive)
17,COc1ccc2cc3cc(C(=O)Nc4ccc5c(c4)OCO5)oc3nc2c1,-29.2% (inactive)
18,CCCCN(CCCNC(=O)c1ccc(CS(=O)(=O)c2ccc(OC)cc2)o1)Cc1ccccc1,-1.11% (inactive)
19,CC(=O)NC[C@@H]1CN(c2ccc(N3CCOCC3)c(F)c2)C(=O)O1,12.4% (inactive)
20,CCCCOc1ccc(N2C(N)=NC(N)=NC23CCCCC3)cc1,-12% (inactive)

row,SMILES,max response
1,COc1ccc(CNC(=O)C2CCC(CNS(=O)(=O)c3cccc4cccnc34)CC2)cc1 (stereo not given),4.48% (inactive)
2,Cc1ccc(-n2c(-c3ccc(Cl)cc3)c[n+]3c2CCC3)cc1,-10.3% (inactive)
3,CCOc1ccc(NC(=O)C[n+]2ccc(N(C)C)cc2)cc1,8.12% (inactive)
4,Cc1ccc(CN2CCC(n3nccc3NC(=O)c3ccccc3C)CC2)o1,13.2% (inactive)
5,CCCCN(CCCNC(=O)C1CCN(C(=O)c2cc3sccc3n2C)CC1)Cc1ccccc1,0.234% (inactive)
6,Cc1c(F)c(N2CCNC(C)C2)cc2c1c(=O)c(C(=O)O)cn2C1CC1 (stereo not given),12.4% (inactive)
7,COc1cccc(CN2CCN(c3nc4nonc4nc3N3CCCCC3)CC2=O)c1,15.7% (inactive)
8,COc1ccc2c(ccc[n+]2CC(=O)c2ccccc2)c1,5.11% (inactive)
9,c1csc(CNc2ncnc3nc[nH]c23)c1,12.9% (inactive)
10,O=C(CNC(=O)C1CCCCC1)OC(C(=O)c1ccccc1)c1ccccc1 (stereo not given),20.4% (inactive)
11,Clc1ccc(-c2c[n+](Cc3ccc(Cl)cc3Cl)c3n2CCCCC3)cc1,-16.1% (inactive)
12,CCOC(=O)c1ccc2c(c1)n(CC)c(/C=C/N(C)c1ccccc1)[n+]2CC,-1.94% (inactive)
13,Cc1sc2nc[nH]c(=O)c2c1-c1ccc(Cl)cc1,3.87% (inactive)
14,COc1ccc(Nc2nnc(-c3ccc(C)cc3)c3ccccc23)cc1C(=O)N1CCCCC1,-6.06% (inactive)
15,CCOc1ccc(S(=O)(=O)Nc2cc(S(=O)(=O)N(CC)CC)ccc2N2CCCC2)cc1,-26.9% (inactive)
16,O=C(CSc1ccc(-c2cccnc2)nn1)Nc1ccccc1C(F)(F)F,0.59% (inactive)
17,CCc1nc(SCC(=O)Nc2ccc(N(C)C)cc2)n[nH]1,1.4% (inactive)
18,CN(C)c1ccc(CN(C(=O)c2ccccc2Br)C2CCS(=O)(=O)C2)cc1 (stereo not given),14.8% (inactive)
19,CO[C@@H]1[C@@H](OC2OC(C)C(OC3CC(C)(O)C(OC(=O)CC(C)C)C(C)O3)C(N(C)C)C2O)[C@@H](CC=O)C[C@@H](C)C(=O)/C=C\C2O[C@H]2C[C@@H](C)OC(=O)C[C@H]1OC(C)=O (stereo not given in full),14.6% (inactive)
20,O=C(Nc1ccccc1N1CCOCC1)c1cccc(S(=O)(=O)N2CCOCC2)c1,0.827% (inactive)
